In PubChem BioAssay (NCATS):
Records with an inconclusive call do not appear. Unmarked numbers belong to inactive results. Calls of active or inactive are those of the source. Unless noted, the call rests on the fitted dose curve; in most records, active means well fitted curve in either direction with a large enough effect (not every such curve was filed as active); inconclusive means small, poorly fitted or top-dose-only effect, or another doubt; inactive means flat fitted curve, though single readings scatter.

Molecular target: Cytochrome P450 1A2 (Homo sapiens) (UniProt P05177)
Assay: p450-cyp1a2 (AID 410; calls by dose curve; further: potency means the concentration at half of the fitted maximal effect;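 on activity change, negative = inhibition: -100% = full effect of reference inhibitor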)
Settings: recombinant CYP1A2, luciferin-ME demethylation, luminescence; series mostly up to 57 µM
Summary of the method: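 20nM CYP1A2, 100uM Luciferin-ME (=Km), 100mM KPO4; cpd 10 min RT; +NADPH regen, 60 min RT; stop/detect 20 min; luminescence. Normalized to furafylline 57 uM = full inhibition.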

Chain of Cytochrome P450 1A2 (Homo sapiens) (P05177 whole entry, looked up): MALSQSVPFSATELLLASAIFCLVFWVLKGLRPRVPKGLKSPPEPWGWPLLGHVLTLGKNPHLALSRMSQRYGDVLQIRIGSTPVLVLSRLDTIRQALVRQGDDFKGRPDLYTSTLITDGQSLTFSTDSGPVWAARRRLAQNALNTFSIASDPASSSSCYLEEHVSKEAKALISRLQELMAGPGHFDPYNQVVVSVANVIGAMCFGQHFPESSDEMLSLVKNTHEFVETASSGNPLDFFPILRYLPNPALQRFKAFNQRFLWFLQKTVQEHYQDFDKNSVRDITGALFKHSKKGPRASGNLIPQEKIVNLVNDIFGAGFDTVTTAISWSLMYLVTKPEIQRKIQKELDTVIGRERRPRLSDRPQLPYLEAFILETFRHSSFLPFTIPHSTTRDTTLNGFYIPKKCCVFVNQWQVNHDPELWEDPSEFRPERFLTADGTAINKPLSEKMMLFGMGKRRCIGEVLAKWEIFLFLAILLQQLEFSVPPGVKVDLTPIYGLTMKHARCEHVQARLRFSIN

| Structure (SMILES) | Potency |
| --- | --- |
| O=C(Nc1cccc(F)c1)N1CCC2(CC1)CCN(C(=O)c1csnn1)CC2 | inactive |
| COC(=O)N1CCC2(CC1)CCN(c1ccccc1)CC2 | inactive |
| N#Cc1cccc(NC(=O)N2CCC3(CC2)CCN(C(=O)c2ccco2)CC3)c1 | inactive |
| O=C(c1cnccn1)N1CCC[C@@]2(CCN(c3ccncc3)C2)C1 | inactive |
| CS(=O)(=O)N1CCC2(CC1)CN(Cc1cc(C(F)(F)F)cc(C(F)(F)F)c1)C2 | inactive |
| Cn1cccc1C(=O)N1CCC[C@@]2(CCN(Cc3cc(C(F)(F)F)cc(C(F)(F)F)c3)C2)C1 | inactive |
| N#Cc1ccc(CN2CCCC3(CCN(C(=O)c4cccc(F)c4)CC3)C2)cc1 | inactive |
| COc1ccc(NC(=O)N2CC3(CCN(C(C)=O)CC3)C2)cc1 | inactive |
| N#Cc1cccc(NC(=O)N2CCC3(CC2)CCN(C(=O)c2csnn2)CC3)c1 | inactive |
| COc1ccccc1CN1CCC2(CC1)CCN(C(C)=O)CC2 | inactive |
| Cc1noc(C)c1C(=O)N1CCC2(CCN(C(=O)Nc3ccccc3)CC2)CC1 | inactive |
| O=C(Oc1ccccc1)N1CCC2(CC1)CN(c1ccccc1)C2 | 15.8 µM (active) |
| COC(=O)N1CCC[C@@]2(CCN(C(c3ccccc3)c3ccccc3)C2)C1 | 12.6 µM (active) |
| Cn1cccc1C(=O)N1CCC2(CC1)CCN(c1ccccc1)CC2 | 12.6 µM (active) |
| CC(=O)N1CCC2(CC1)CN(c1ccccn1)C2 | inactive |
| CS(=O)(=O)N1CCC2(CC1)CN(c1cccc(-c3ccccc3)c1)C2 | 5.01 µM (active) |
| CC(C)CN1CC[C@@]2(CCCN(C(=O)c3cnccn3)C2)C1 | inactive |
| Cn1cccc1C(=O)N1CCC2(CCCN(c3ccccc3)C2)CC1 | 10 µM (active) |
| O=C(c1csnn1)N1CCC[C@@]2(CCN(Cc3nccs3)C2)C1 | inactive |
| O=C(c1ccco1)N1CCC2(CC1)CN(Cc1cc(C(F)(F)F)cc(C(F)(F)F)c1)C2 | inactive |

| Structure (SMILES) | Potency |
| --- | --- |
| CC(C)NC(=O)N1CC[C@@]2(CCCN(C(=O)c3cc(C(F)(F)F)cc(C(F)(F)F)c3)C2)C1 | inactive |
| COCC(=O)N1CCC[C@@]2(CCN(Cc3ccccc3OC)C2)C1 | inactive |
| COc1ccccc1CN1CCCC2(CCN(S(C)(=O)=O)CC2)C1 | inactive |
| O=C(c1cc(C(F)(F)F)cc(C(F)(F)F)c1)N1CCC[C@@]2(CCN(Cc3ccncc3)C2)C1 | 12.6 µM (active) |
| Cc1cccc(CNc2ncnc3ccc(-c4cccc(C#N)c4)cc23)c1 | 0.631 µM (active) |
| O=C(c1ccncc1)N1CCC2(CC1)CCN(c1cccc(-c3ccccc3)c1)CC2 | 20 µM (active) |
| CS(=O)(=O)N1CCC2(CC1)CN(Cc1nccs1)C2 | 6.31 µM (active) |
| c1ccc(-c2cccc(N3CC[C@@]4(CCCNC4)C3)c2)cc1 | 12.6 µM (active) |
| CC(=O)N1CCC2(CC1)CN(c1ccccc1)C2 | inactive |
| CC(C)CN1CC[C@@]2(CCCN(S(=O)(=O)c3ccccc3)C2)C1 | 25.1 µM (active) |
| Cc1noc(C)c1C(=O)N1CCC[C@@]2(CCN(Cc3ccccc3)C2)C1 | inactive |
| O=C(c1csnn1)N1CCC2(CC1)CN(c1ccccc1)C2 | inactive |
| COCC(=O)N1CCC[C@@]2(CCN(C(=O)Nc3cccc(F)c3)C2)C1 | inactive |
| O=C(c1csnn1)N1CCC2(CC1)CN(c1ccccn1)C2 | inactive |
| COc1ccc(C(=O)N2CCC3(CCN(C)CC3)CC2)cc1 | inactive |
| CS(=O)(=O)N1CCC2(CCCN(C(=O)Nc3cccc(C#N)c3)C2)CC1 | inactive |
| Cc1noc(C)c1C(=O)N1CCC2(CCN(Cc3cc(C(F)(F)F)cc(C(F)(F)F)c3)CC2)CC1 | inactive |
| CC(C)NC(=O)N1CC2(CCN(C(=O)c3ccco3)CC2)C1 | inactive |
| CC(=O)N1CCC2(CC1)CN(C(c1ccccc1)c1ccccc1)C2 | inactive |
| COc1ccc(NC(=O)N2CC[C@@]3(CCCN(C(=O)c4csnn4)C3)C2)cc1 | inactive |

Test system: not listed separately
Assay: NFAT Signaling Pathway (AID 444);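 further: carbachol stimulus at about its EC50 of 1 µM final; on the % scale 0 is the no-effect control and ±100 the full control effect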
Settings: Jurkat NFAT-bla M1, carbachol, beta-lactamase ratio, 5 h; at 7.69 µM (top of the series) unless noted
Summary of the method: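 Read-out: CCF4 FRET ratio (460 nm/530 nm) after 1 h RT dye loading, used for %activity and AC50 from titration series. Cells: Jurkat NFAT-β-lactamase/M1 line, treated with compound plus 1 uM carbachol for 5 h, 37 °C.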

| Structure (SMILES) | activity change, negative = inhibition |
| --- | --- |
| O=C(Nc1cccc(F)c1)N1CCC2(CC1)CCN(C(=O)c1csnn1)CC2 | 26.3% |
| COC(=O)N1CCC2(CC1)CCN(c1ccccc1)CC2 | 7.28% |
| N#Cc1cccc(NC(=O)N2CCC3(CC2)CCN(C(=O)c2ccco2)CC3)c1 | -8.92% |
| O=C(c1cnccn1)N1CCC[C@@]2(CCN(c3ccncc3)C2)C1 | 1.53% |
| CS(=O)(=O)N1CCC2(CC1)CN(Cc1cc(C(F)(F)F)cc(C(F)(F)F)c1)C2 | -8.2% |
| Cn1cccc1C(=O)N1CCC[C@@]2(CCN(Cc3cc(C(F)(F)F)cc(C(F)(F)F)c3)C2)C1 | 7.04% |
| N#Cc1ccc(CN2CCCC3(CCN(C(=O)c4cccc(F)c4)CC3)C2)cc1 | -65.7% (active) |
| COc1ccc(NC(=O)N2CC3(CCN(C(C)=O)CC3)C2)cc1 | -0.444% |
| N#Cc1cccc(NC(=O)N2CCC3(CC2)CCN(C(=O)c2csnn2)CC3)c1 | 11.9% |
| COc1ccccc1CN1CCC2(CC1)CCN(C(C)=O)CC2 | -28.3% |
| Cc1noc(C)c1C(=O)N1CCC2(CCN(C(=O)Nc3ccccc3)CC2)CC1 | -2.66% |
| O=C(Oc1ccccc1)N1CCC2(CC1)CN(c1ccccc1)C2 | -1.1% |
| COC(=O)N1CCC[C@@]2(CCN(C(c3ccccc3)c3ccccc3)C2)C1 | -6.57% |
| Cn1cccc1C(=O)N1CCC2(CC1)CCN(c1ccccc1)CC2 | 20.8% |
| CC(=O)N1CCC2(CC1)CN(c1ccccn1)C2 | 6.27% |
| CS(=O)(=O)N1CCC2(CC1)CN(c1cccc(-c3ccccc3)c1)C2 | 9.12% |
| CC(C)CN1CC[C@@]2(CCCN(C(=O)c3cnccn3)C2)C1 | 13.6% |
| Cn1cccc1C(=O)N1CCC2(CCCN(c3ccccc3)C2)CC1 | 5.63% |
| O=C(c1csnn1)N1CCC[C@@]2(CCN(Cc3nccs3)C2)C1 | 2.26% |
| O=C(c1ccco1)N1CCC2(CC1)CN(Cc1cc(C(F)(F)F)cc(C(F)(F)F)c1)C2 | 15.6% |

| Structure (SMILES) | activity change, negative = inhibition |
| --- | --- |
| CC(C)NC(=O)N1CC[C@@]2(CCCN(C(=O)c3cc(C(F)(F)F)cc(C(F)(F)F)c3)C2)C1 | 9.52% |
| COCC(=O)N1CCC[C@@]2(CCN(Cc3ccccc3OC)C2)C1 | 7.38% |
| COc1ccccc1CN1CCCC2(CCN(S(C)(=O)=O)CC2)C1 | -28.3% |
| O=C(c1cc(C(F)(F)F)cc(C(F)(F)F)c1)N1CCC[C@@]2(CCN(Cc3ccncc3)C2)C1 | -25.1% |
| Cc1cccc(CNc2ncnc3ccc(-c4cccc(C#N)c4)cc23)c1 | -25.8% |
| O=C(c1ccncc1)N1CCC2(CC1)CCN(c1cccc(-c3ccccc3)c1)CC2 | 4.67% |
| CS(=O)(=O)N1CCC2(CC1)CN(Cc1nccs1)C2 | 11.5% |
| c1ccc(-c2cccc(N3CC[C@@]4(CCCNC4)C3)c2)cc1 | 6.24% |
| CC(=O)N1CCC2(CC1)CN(c1ccccc1)C2 | 3.05% |
| CC(C)CN1CC[C@@]2(CCCN(S(=O)(=O)c3ccccc3)C2)C1 | -7.95% |
| Cc1noc(C)c1C(=O)N1CCC[C@@]2(CCN(Cc3ccccc3)C2)C1 | 4.21% |
| O=C(c1csnn1)N1CCC2(CC1)CN(c1ccccc1)C2 | -3.86% |
| COCC(=O)N1CCC[C@@]2(CCN(C(=O)Nc3cccc(F)c3)C2)C1 | 9.68% |
| O=C(c1csnn1)N1CCC2(CC1)CN(c1ccccn1)C2 | -19.4% |
| COc1ccc(C(=O)N2CCC3(CCN(C)CC3)CC2)cc1 | -8.24% |
| CS(=O)(=O)N1CCC2(CCCN(C(=O)Nc3cccc(C#N)c3)C2)CC1 | 1.96% |
| Cc1noc(C)c1C(=O)N1CCC2(CCN(Cc3cc(C(F)(F)F)cc(C(F)(F)F)c3)CC2)CC1 | -22.4% |
| CC(C)NC(=O)N1CC2(CCN(C(=O)c3ccco3)CC2)C1 | 16.4% |
| CC(=O)N1CCC2(CC1)CN(C(c1ccccc1)c1ccccc1)C2 | -5.45% |
| COc1ccc(NC(=O)N2CC[C@@]3(CCCN(C(=O)c4csnn4)C3)C2)cc1 | 17.4% |
